pPAFAH inh = inhibitors of human plasma PAF acetylhydrolase (pPAFAH); recombinant pPAFAH, FP-rhodamine probe fluorescence polarization; inhibition, % at 3.39 µM; 1.5% of 330,000 active; AID 463082;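 active = inhibition above the mean inhibition across the screen plus 3 SD, cut at about 25% in these data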;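 also: inhibitors block binding of the rhodamine activity-based probe so polarization drops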
PAFAH1B2 FP inh = inhibitors of human PAFAH1B2; inhibition, % at 3.39 µM; P68402; AID 492953; recombinant PAFAH1B2, FP-rhodamine activity probe, fluorescence polarization; 1.2% of 340,000 active;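 active = inhibition above the mean of all tested compounds plus 3 SD, cut at about 24% in these data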
PAFAH2 FP inh = PAFAH2 (human) inhibition | Q99487 | 0.99% of 340,000 active | recombinant PAFAH2, FP-rhodamine activity probe, fluorescence polarization | inhibition, % at 3.39 µM | AID 492956;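 active = inhibition above the mean over all tested compounds plus 3 SD, cut at about 30% in these data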;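 also: inhibitors block probe labeling of enzyme so polarization drops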
Fam108B inh = counter-screen for RBBP9 inhibitors: inhibitors of mouse Fam108B | inhibition, % at 9.51 µM | 0.33% of 300,000 active | recombinant Fam108B, FP-Rh probe fluorescence polarization;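 active = inhibition above the screen mean inhibition plus 3 SD, computed separately per campaign, cut at about 18% in these data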;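 also: inhibitors lower polarization as less probe binds the enzyme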
PAFAH1B3 inh = inhibitors of human PAFAH1B3. inhibition, % at 3.39 µM. recombinant PAFAH1B3, FP-rhodamine probe, fluorescence polarization. Q15102. 0.28% of 340,000 active. AID 492972;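 active = inhibition above the screen-wide average of all tested compounds plus 3 SD, cut at about 25% in these data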
Target sequence (Q15102 whole entry, looked up): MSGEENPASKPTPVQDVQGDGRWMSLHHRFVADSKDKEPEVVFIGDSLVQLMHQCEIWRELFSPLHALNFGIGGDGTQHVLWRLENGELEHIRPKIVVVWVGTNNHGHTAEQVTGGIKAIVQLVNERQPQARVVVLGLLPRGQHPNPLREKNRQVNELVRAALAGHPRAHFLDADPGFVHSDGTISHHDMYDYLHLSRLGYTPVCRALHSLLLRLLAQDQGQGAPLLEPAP
PME-1 primary = PME-1 (human) inhibition; Q9Y570; recombinant PME-1, FP-Rh probe fluorescence polarization; inhibition, % at 5.9 µM; 0.53% of 320,000 active; AID 2130;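 active = inhibition above the campaign mean of all compounds plus 3 SD, cut at about 26% in these data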;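 also: competitive labeling of PME-1 active site by serine hydrolase directed probe; inhibitors block probe labeling so polarization falls and inhibition rises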
Target sequence (Q9Y570 whole entry, looked up): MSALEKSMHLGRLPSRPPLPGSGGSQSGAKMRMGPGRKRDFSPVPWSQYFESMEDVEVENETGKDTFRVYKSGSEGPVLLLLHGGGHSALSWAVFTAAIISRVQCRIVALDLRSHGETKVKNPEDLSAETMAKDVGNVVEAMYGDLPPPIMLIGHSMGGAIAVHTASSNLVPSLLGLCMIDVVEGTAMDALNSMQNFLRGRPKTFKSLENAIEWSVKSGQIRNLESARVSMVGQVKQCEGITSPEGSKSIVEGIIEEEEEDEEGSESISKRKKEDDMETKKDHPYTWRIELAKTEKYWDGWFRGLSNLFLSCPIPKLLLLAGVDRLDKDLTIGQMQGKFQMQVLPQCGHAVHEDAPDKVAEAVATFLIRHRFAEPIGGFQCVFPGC
Fam108b inh conf = confirmation of mouse Fam108b serine hydrolase inhibitors | shares compounds with Fam108B inh | recombinant Fam108b, FP-Rh probe fluorescence polarization | inhibition, % at 9.51 µM | 44% of 930 active;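 active = inhibition above a limit from the primary screen, the mean over all compounds plus 3 SD, cut at about 19% in these data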;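 also: inhibitors free the probe so polarization falls as inhibition rises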
Fam108b ABPP HTS = mouse ABHD17B inhibition; 44% of 260 active; inhibition, % at 20 µM; shares compounds with Fam108B inh; recombinant Fam108b, gel-based ABPP, fluorophosphonate probe; AID 588649; in the data active = inhibition above about 40%
pPAFAH FP conf = confirmation of human plasma PAF acetylhydrolase (pPAFAH) inhibitors; shares compounds with pPAFAH inh; recombinant pPAFAH, FP-Rh probe fluorescence polarization; inhibition, % at 3.39 µM; 72% of 2,300 active; AID 463230;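 active = mean inhibition of the triplicate above the hit cutoff set for the earlier primary screen, cut at about 25% in these data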
Hits are given with their value; 0 = inactive; - = not tested or not shown; ! = not active in a repeat. Only some compounds are listed: those with a hit (about 2.8% of all), similar ones and a draw of the others.

SMILES	pPAFAH inh	PAFAH1B2 FP inh	PAFAH2 FP inh	Fam108B inh	PAFAH1B3 inh	PME-1 primary	pPAFAH FP conf	others
COc1ccc2c(c1O)C13CCN(C)C(C2)C1CCC(=O)C3 (centres undefined)	0	-	-	0	-	0	-
CCOC(=O)c1c(N)n(CCN2CCCCC2)c2nc3ccccc3nc12	0	0	0	0	0	0	-
N#Cc1ccccc1Cn1cc(C(=O)c2ccco2)c2ccccc21	72.3	0	0	0	0	0	76.7
O=c1[nH]c(=S)[nH]c(O)c1N=Nc1cc(S(=O)(=O)Nc2ccc(Cl)cc2)ccc1Cl	49.0	0	0	-	42.8	41.1	95.3
O=C1CCCN1c1ccc(S(=O)(=O)O)cc1 (tested in a mixture with another compound)	0	0	0	0	0	0	-
O=C1NC(=O)N(Cc2ccc(F)cc2)C(=O)/C1=C\C=C\c1ccco1	36.0	29.6	0	0	0	0	0
CCN(CC)c1ccc(N=Cc2c(O)n(-c3ccc(Cl)cc3)c(=O)[nH]c2=O)cc1	0	0	0	0	0	0	-
O=C1NC(=O)N(c2ccccc2)C(=O)/C1=C\c1ccc([N+](=O)[O-])s1	56.3	-	-	19.1	-	0	45.8	Fam108b inh conf=0
C[n+]1c(-c2ccccc2)c2cc(N)ccc2c2ccc(N)cc21	68.1	87.0	91.8	104.3	120.5	115.8	51.9	Fam108b inh conf=70.4;Fam108b ABPP HTS=40.0
CC(C)c1ccc(N2C(=O)NC(=O)/C(=C/C=C/c3ccco3)C2=O)cc1	42.7	0	0	0	0	0	0
C=CCn1c(O)c(C=Nc2ccc(N(CC)CC)cc2)c(=O)[nH]c1=O	43.5	0	0	0	0	0	0
COc1ccc2c(CN3CC=C(c4ccccc4)CC3)cc(=O)oc2c1	0	0	0	0	0	0	-
Cc1ccccc1-n1c(O)c(C=Nc2ccc(N(C)C)cc2)c(=O)[nH]c1=O	46.1	0	0	0	0	0	0
CN1CCC(c2c[nH]c3ccc(O)cc23)CC1	-	0	0	-	0	-	-
O=C(c1ccc2c3c(cccc13)CC2)C1CCCN(CC2CC2)C1 (centres undefined)	0	0	0	0	0	0	-
CC1(C)CC(=O)C(C=NCCN2CCN(C(=O)Cc3ccc(Cl)cc3)CC2)=C(O)C1	0	0	0	0	0	0	-
Cc1cc(OCC(=O)N2CCC(C(=O)NCC(C)C)CC2)c2c3c(c(=O)oc2c1)CCCC3	0	0	0	0	0	0	-
CC(C)c1ccc(-n2c(O)c(/C=N/NC(=O)c3ccncc3)c(=O)[nH]c2=O)cc1	0	0	0	0	0	0	-
Cc1cc(C(=O)CS(=O)(=O)c2ccccc2)cc(C)c1OC(=O)N(C)C	37.7	0	0	0	0	0	0
CC1NCCC2(O)CCCCC12 (centres undefined)	0	0	0	0	0	0	-
Cc1cccc(N2C(=O)NC(=O)/C(=C/c3cc4c(cc3[N+](=O)[O-])OCO4)C2=O)c1	42.1	0	0	0	0	45.5	0
CCC(=O)N1N=C2C3CCN(CC3)C2C1c1ccccc1 (centres undefined)	0	0	0	0	0	0	-
CCC/C=C(\CCC)C(NP(=O)(c1ccccc1)c1ccccc1)c1ccccc1 (centres undefined)	0	-	-	0	-	0	-
Cc1cc(C(=O)OCC(=O)Nc2ccccc2F)c(C)n1C1CC1	-	0	0	-	0	-	-
Cn1nnc(CC[N+](C)(C)C)n1	0	-	-	0	-	0	-
SMILES	pPAFAH inh	PAFAH1B2 FP inh	PAFAH2 FP inh	Fam108B inh	PAFAH1B3 inh	PME-1 primary	pPAFAH FP conf	others
O=C(c1ccco1)c1cn(Cc2ccccc2Cl)c2ccccc12	73.7	0	0	0	0	0	75.9
COc1ccc(OC)c(N2C(=O)NC(=O)/C(=C\c3ccc([N+](=O)[O-])s3)C2=O)c1	63.5	47.0	54.3	44.2	60.7	0	69.3	Fam108b inh conf=0
CC1CCCC(NC(=O)COC(=O)Cc2ccccc2)C1C (centres undefined)	40.1	0	0	0	0	0	39.5
O=c1[nH]c(=S)n(-c2ccc(Br)cc2)c(O)c1C=Nc1ccc(N2CCOCC2)cc1	57.0	0	0	0	0	0	33.5
O=C(CCCC1=NS(=O)(=O)c2ccccc2N1)N1CCC2(CC1)OCCO2	0	0	0	0	0	0	-
CN(C(=O)c1ccc(Cl)nc1)C1(c2ccccc2Cl)CCCCC1=O (centres undefined)	0	0	0	0	0	0	-
C=CCn1c(O)c(C(=O)CCCCCC)c(=O)[nH]c1=O	0	0	0	0	0	0	-
COc1ccc2c3c1OC1[C@H](O)CCC4[C@@H](C2)N(C)CC[C@]314 (some centres undefined)	35.1	0	0	-	0	-	0
CCN(CC)C(=O)c1ccc2c(c1)C1C(Cl)C(Sc3ccccc3[N+](=O)[O-])CC1C(C(=O)O)N2 (centres undefined)	68.2	32.5	53.2	46.6	25.9	0	35.6	Fam108b inh conf=0
CN(C)[C@@H]1C(=O)C(C(N)=O)=C(O)[C@@]2(O)C(=O)C3=C(O)c4c(O)cccc4[C@@](C)(O)C3[C@H](O)C12 (some centres undefined)	63.7	30.6!	46.8!	32.0!	25.6!	0	0	Fam108b inh conf=34.3
CN1C(=O)CN=C(c2ccccc2Cl)c2cc(Br)ccc21	0	0	0	0	0	0	-
COC(=O)C1=C(c2ccc(OCc3ccccc3)cc2)C[C@@H]2CC[C@H]1N2C(=O)NCCCc1ccccc1	0	0	0	-	0	0	-
CC(C)c1ccc(-n2c(O)c(/C=N/NC(=O)c3ccccc3O)c(=O)[nH]c2=S)cc1	46.8	0	0	0	0	0	45.4
FC(F)(F)c1ccc2c(c1)N(CCCN1CCN(CCCl)CC1)c1ccccc1S2	37.7	0	0	0	0	0	31.0
CC12CCC(=O)C=C1CCC1C2CCC2(C)C(O)(C(=O)CO)CCC12O (centres undefined)	-	0	0	-	0	-	-
CC(=O)N1CCN(c2ccc(N=Cc3c(O)n(-c4ccc(Cl)cc4)c(=O)[nH]c3=O)cc2)CC1	40.6	0	0	0	0	0	0
CC(=NCCC(c1ccccc1)c1ccccc1)c1c(O)n(C)c(=O)n(C)c1=O	0	0	0	0	0	0	-
Cc1ccc2c(c1Cl)NC(C(=O)O)C1CC(Sc3ccccc3[N+](=O)[O-])C(Cl)C21 (centres undefined)	49.0	0	42.9	26.8	0	0	42.2	Fam108b inh conf=0
CN1CCC(c2c[nH]c3ccccc23)C1 (centres undefined)	44.0	0	0	0	0	0	0
O=[N+]([O-])c1ccc(NCc2ccccc2)c2nonc12	46.9	-	-	20.9	-	56.2	41.1	Fam108b inh conf=38.4;Fam108b ABPP HTS=0
N/C(=N\N=C/c1ccc(-c2ccc(O)c(C(=O)O)c2)o1)N[N+](=O)[O-]	49.8	0	0	18.6	30.3	0	35.2	Fam108b inh conf=23.8

From PubChem BioAssay
